# Shown are actives, neighbours in structure and some others; about 9.2% of the full set was active somewhere.
# ELG1 DNA repair = blocks ELG1-dependent DNA repair in HEK293T cells. HEK293T ELG1-luciferase reporter, luminescence, 16 h; DNA damage induced by 5-fluorouridine. Potency, µM (series often up to 46.1 µM), for the others: top-dose activity change, negative = inhibition, hits mostly inhibitors. hit rate 2.3% among 330,000; also: % is scaled to controls: 0 for no effect and ±100 for the full control effect; nearly all actives have a fitted effect of over 55% in size
#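 In this reporter screen, reduction of luminescence relative to DMSO vehicle indicated activity. Compounds and 5-fluorouridine were added together to 2,000 cells per well, incubated for 16 hr at 37 °C, then developed with ONE-Glo.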
# ELG1 genotox = genotoxicity induction in ELG1-luciferase HEK293T cells. HEK293T ELG1-luciferase reporter, luminescence, 16 h. hit rate 1.3% among 330,000. AID 504466. Potency, µM (titrated, usually from 46 µM), without a hit: at the top dose activity change, positive = activation, hits mostly activators; also: % of control where 0% means no effect; nearly all actives have a fitted effect of over 60% in size
#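 Luminescence read-out: rising ELG1-luciferase signal, reflecting elevated ELG1 protein under genetic stress, flags genotoxic compounds. Cells were treated for 16 hr at 37 °C before ONE-Glo detection.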
# FLuc counter = firefly luciferase modulation, counter-screen for miR-21 project. P08659. purified FLuc, Km substrates, luminescence inhibition. Potency, µM (highest dose often 57.5 µM), without a hit: at the top dose activity change, negative = inhibition, actives largely listed as inhibitors. hit rate 6.9% among 360,000;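 also: plate controls were vehicle for no effect and reference inhibitor for full effect; nearly all actives have a fitted effect of over 55% in size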
# Target sequence (P08659 whole entry, looked up): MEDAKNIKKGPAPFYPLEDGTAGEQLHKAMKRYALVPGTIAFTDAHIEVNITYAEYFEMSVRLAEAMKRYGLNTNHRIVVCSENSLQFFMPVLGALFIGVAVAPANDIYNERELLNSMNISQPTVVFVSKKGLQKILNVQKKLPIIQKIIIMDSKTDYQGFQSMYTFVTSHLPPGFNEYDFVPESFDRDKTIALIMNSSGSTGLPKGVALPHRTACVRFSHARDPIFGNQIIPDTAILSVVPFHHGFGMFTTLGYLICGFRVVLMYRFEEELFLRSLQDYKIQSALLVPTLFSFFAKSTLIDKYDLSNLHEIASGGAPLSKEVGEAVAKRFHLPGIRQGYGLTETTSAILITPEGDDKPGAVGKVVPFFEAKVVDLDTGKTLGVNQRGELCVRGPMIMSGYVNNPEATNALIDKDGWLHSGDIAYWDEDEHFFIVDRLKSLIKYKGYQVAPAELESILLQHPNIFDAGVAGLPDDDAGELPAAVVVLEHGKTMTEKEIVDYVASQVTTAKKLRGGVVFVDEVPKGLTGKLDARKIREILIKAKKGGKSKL
#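 Purified P. pyralis luciferase (10nM final) with 10uM D-luciferin and 10uM ATP (Km levels) in 50mM Tris acetate pH 7.5, 10mM Mg acetate, 0.01% Tween-20, 0.05% BSA; qHTS 6-point titration, ~60 µM downward; luminescence read.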
# NPC1 promoter act = activates the NPC1 promoter; hit rate 2.4% among 320,000; AID 485313; Potency, µM (doses to about 9.22 µM), inactives show at the top dose activation, usual class: activators; Huh7 NPC1 promoter luciferase reporter, 24 h; also: % of control where 0% means no effect; nearly all actives have a fitted effect of over 60% in size
#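 Cells: Huh7 expressing luciferase under the NPC1 promoter, 1500/well. Seeded 2 h, compound added, incubated 24 h at 37 °C. Luciferase reagent, 10 min ambient, then luminescence.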
# SMN2 splice enh = increases expression of the SMN2 splice variant; HEK293 SMN2-luciferase splicing reporter, luminescence, 30-36 h; Potency, µM (titrated, usually from 46.1 µM), for inactives: at the top dose activity change, positive = activation, actives largely listed as activators; hit rate 2.8% among 210,000; AID 1458; also: % of control where 0% means no effect; nearly all actives have a fitted effect of over 55% in size
#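 qHTS luciferase splicing reporter: luminescence rises when SMN2 exon 7 is included in transfected HEK293 cells. Compound exposure lasted 30-36 h at 37C, with 4.5 mM final sodium butyrate as control, followed by a ONE-Glo read.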
# Rab9 promoter act = Rab9 promoter activation | Huh7 Rab9 promoter-luciferase reporter, luminescence, 24 h | Potency, µM (titrated, usually from 9.22 µM), for the others: top-dose activation, negative = inhibition, usual class: activators | hit rate 2.8% among 320,000 | AID 485297; also: % of control where 0% means no effect; nearly all actives have a fitted effect of over 60% in size
#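 Luciferase signal after 10 min detection reagent at ambient indicates Rab9 promoter upregulation; stably transfected Huh7 cells were treated 24 h with compound in DMSO at 37 °C, 5% CO2.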
# An asterisk follows results filed as active; ? = inconclusive; nt = not tested or not shown; [ ] = another dose, or the depositor's remark. Calls follow the shape of the dose curve; as a rule, active = well fitted curve in the direction sought with a large enough effect; inconclusive = small, poorly fitted or top-dose-only effect, or another doubt; inactive = no such curve, though single readings can be large; an effect the other way counts as inactive or inconclusive. Potency is read from the fitted curve at half-maximal effect.
SMILES,ELG1 DNA repair,ELG1 genotox,FLuc counter,NPC1 promoter act,SMN2 splice enh,Rab9 promoter act
COc1ccc(Cc2nnc(-c3ccc(F)cc3)o2)cc1OC,7%,?,-1%,-1%,-45%,1%
COc1ccc2nc(-c3ccccc3)cc(C(=O)OCC(=O)N3CCCCC3)c2c1,?,-8%,21µM*,-3%,nt,-1%
CC(C)Cn1c(SCC(=O)N2CCc3ccccc3C2)nc2cc(Cl)ccc2c1=O,18µM*,-10%,2%,-2%,-38%,-1%
CC(=O)COC(=O)c1cc(-c2ccc(C)cc2)nc2ccccc12,?,6%,17µM*,16%,nt,24%
CCCSc1nnc2[nH]c(=O)cc(C)n12,nt,nt,5%,nt,nt,nt
CCOc1ccc(CNc2cccc(SC)c2)cc1,-27%,-5%,2%,-9%,nt,-5%
Cc1cc(C)n(-c2nc(-c3cccc(Cl)c3)cs2)n1,?,?,11µM*,?,18%,?
Cc1ccc(S(=O)(=O)/C(C#N)=C/c2c(N3CCC(C(N)=O)CC3)nc3ccccn3c2=O)cc1,4%,-1%,0%,0%,-41%,-5%
Cc1cccc(Nc2nnc(SCC(=O)NCC3CCCO3)s2)c1 (stereo unspecified),?,4%,nt,nt,nt,nt
COc1ccc(C(=O)COC(=O)c2ccccc2O)c(OC)c1,?,?,6µM*,?,nt,3.5µM*
CN(C)c1ccc(C(C#N)c2ccccc2)nn1 (stereo unspecified),?,1%,-4%,3.2µM*,6%,1.4µM*
Cc1cc(N2CCN(C(=O)c3ccco3)CC2)n2nc(C)c(-c3ccc(Cl)cc3)c2n1,-7%,-1%,10%,-1%,-34%,4%
O=C(O)c1cccc(COc2ccc(CO)cc2Cl)c1,?,?,0.021µM*,1.3µM*,0.04µM*,1.3µM*
O=C(NC1CC1)c1cc2ccccc2o1,11%,11%,?,11%,nt,11%
CC(=O)Nc1ccc(S(=O)(=O)Nc2nc3ccccc3s2)cc1,13%,0%,5%,-1%,21%,0%
CNc1nc(SC)n(C)c(=O)c1N=O,?,15%,-2%,-1%,nt,-1%
Cc1ncc(CO)c(/C=N/N=C/c2ccccc2O)c1O,?,?,2.4µM*,1%,23%,-3%
CCCCC(=O)Nc1nc(C)c(-c2csc(Nc3ccccc3OC)n2)s1,16µM*,-4%,?,-4%,-11%,-6%
Nc1ccccc1-c1nnn(CC(=O)N2CCCc3ccccc32)n1,-6%,-9%,-1%,2%,?,3%
Cc1ccc(C2=NNC(=Nc3ccc(F)cc3)SC2)cc1,-3%,-1%,17µM*,30%,-1%,18%
COc1cc(Cl)ccc1OCc1cc(C(=O)N(C)Cc2cccc3cnccc23)no1,0%,-15%,13µM*,?,nt,?
O=C(Nc1cnccn1)c1csc2ccccc12,?,?,19µM*,25%,?,?
CC[C@H](C)Cc1cn([C@@H](CCCN=C(NC(=O)OC(C)(C)C)NC(=O)OC(C)(C)C)C(=O)NCCCCCCCCCCC(=O)N2CCN(C(=O)OC(C)(C)C)CC2)nn1,7.3µM*,-40%,-2%,-10%,nt,1%
O=S(=O)(Nc1nc2ccccc2nc1NCc1ccco1)c1ccc(F)cc1,15µM*,-9%,2%,-1%,nt,-2%
O=C(c1cnn(C(=O)c2ccc(O)cc2)c1)c1ccccc1O,3%,-4%,3.8µM*,2%,-6%,0%
SMILES,ELG1 DNA repair,ELG1 genotox,FLuc counter,NPC1 promoter act,SMN2 splice enh,Rab9 promoter act
NCCc1nnc(SCc2ccccc2F)o1,9%,1%,2%,2%,-2%,0%
COc1cc(SC)ccc1C(=O)NCCOc1ccc(F)cc1,?,21µM*,5.4µM*,?,14µM*,?
CCOC(=O)c1cccc(NC(=O)NCCc2c(C)nn(C)c2C)c1,nt,nt,-1%,nt,nt,nt
COc1ccc(N2CCN(C(=O)CCn3nc(C)c(S(=O)(=O)N4CCCC4)c3C)CC2)cc1,nt,nt,-2%,nt,nt,nt
CCOc1ccc(C(c2c(C)[nH]n(-c3ccccc3)c2=O)c2c(C)[nH]n(-c3ccccc3)c2=O)cc1OC,nt,nt,3µM*,nt,-1%,nt
COc1ccccc1Cn1c(C(C)C)nc2ccccc21,?,-11%,2%,-3%,nt,-8%
Cc1nn(-c2ccc(F)cc2)c(C)c1CN1CCN(CCC(C)C)C(CCO)C1 (stereo unspecified),4%,0%,0%,-1%,nt,-4%
CC(C)c1ccc2oc(-c3ccc(Cl)c(NC(=O)c4cccs4)c3)nc2c1,nt,nt,2.1µM*,nt,4%,nt
Nc1ncncc1-c1ccc(Cl)cc1,9%,-3%,6%,-1%,nt,-2%
CC(Sc1n[nH]c(-c2cccs2)n1)C(=O)Nc1ccc(C(N)=O)cc1 (stereo unspecified),?,4%,-19%,0%,nt,-3%
O=C(COC(=O)C12CC3CC(CC(C3)C1)C2)Nc1ccc([N+](=O)[O-])cc1Cl,21µM*,0%,4%,-3%,-6%,-5%
Cc1ccc(CN(C(=O)c2ccccc2F)c2ccccn2)o1,nt,nt,-3%,nt,nt,nt
O=C(NCc1cccnc1)Nc1ccc(Cl)c(Cl)c1,?,11%,?,18%,nt,?
O=C(CN1C(=O)CCc2cc(S(=O)(=O)N3CCOCC3)ccc21)NCc1ccccc1Cl,nt,nt,0%,nt,nt,nt
O=C(CN(C(=O)c1ccccc1Cl)N1C(=O)C2C3C=CC(C3)C2C1=O)c1cccs1 (stereo unspecified),0%,-1%,-1%,-3%,15%,0%
COc1cc(/C=N/NC(=S)NC2CC3C=CC2C3)cc(OC)c1OC (stereo unspecified),18µM*,0%,-10%,-4%,nt,1%
COc1ccc(NC(=O)Cn2cnc3c(nnn3-c3ccc(C)cc3)c2=O)cc1,?,16%,0%,-3%,4%,-2%
COc1ccc(-n2ncc(N(C)n3cccc3)c(Cl)c2=O)cc1,?,?,4.8µM*,1.3µM*,nt,0.56µM*
C/C(=N\NC(=S)NC(C)C)c1ccc(-n2ccnc2)cc1,8%,0%,4%,-4%,-3%,-1%
COc1ccccc1-c1nc(SCC(=O)NCc2ccccc2)c2c(=O)n(C)c(=O)n(C)c2n1,nt,nt,5%,nt,nt,nt
COc1cc2cc(CN(Cc3cccs3)C(=S)Nc3ccc(C)cc3)c(=O)[nH]c2cc1OC,5.2µM*,-2%,1%,-4%,?,1%
